Data on ten molecules can be found in PubChem BioAssay (NCATS).

Experiment [1] is described as follows: Cell Viability - LYMP2-025 (AID 976).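 Further: plate controls were DMSO only for no effect and tetraoctylammonium bromide control for full effect.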 A digest of the protocol:
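Human lymphoblastoid LYMP2-025 cells (2500/well) were pre-incubated 5 hr at 37 C, then treated with compounds for 24 hr at 37 C in complete medium. Viability was read as intracellular ATP by CellTiter-Glo luminescence; AC50 from Hill fits.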

The nature of experiment [2]: Cell Viability - LYMP2-002 (AID 977).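 Further: compound exposure lasted 24 h at 37 °C; plate controls were DMSO only for no effect and 92 µM tetraoctylammonium bromide for full effect.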 A digest of the protocol: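 Human lymphoblastoid LYMP2-002 cells, 2500 per well, exposed to compounds for 24 h at 37 C in complete medium; viability read as intracellular ATP by CellTiter-Glo luminescence, AC50 from Hill fits.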
Experiment [3] in a line: Cell Viability - LYMP2-006 (AID 978). Further: on the % scale 0 is the no-effect control and ±100 the full control effect; nearly all actives have a fitted effect of over 60% in size. In short, it runs like this: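 Cells are seeded at 2500 per well and rested 5 hr at 37 C. Compounds are added across a concentration series for 24 hr at 37 C, after which ATP is quantified by luciferase luminescence.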
Experiment [4] is described as follows: Cell Viability - LYMP2-007 (AID 979).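 Further: cells exposed to compound for 24 h before reading; 0% = DMSO only and the negative end = 92 µM tetraoctylammonium bromide; nearly all actives have a fitted effect of over 60% in size.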 A digest of the protocol:
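Human lymphoblastoid cells (2500/well) were plated in complete medium, incubated 5 hr at 37 C, then exposed to compounds for 24 hr at 37 C. Intracellular ATP was read by CellTiter-Glo luminescence after 30 min at room temperature; AC50 from Hill fits.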

Experiment [5] is described as follows: Cell Viability - LYMP2-008 (AID 980). Further: on the % scale 0 is the no-effect control and ±100 the full control effect; nearly all actives have a fitted effect of over 60% in size. A digest of the protocol: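 Human lymphoblastoid cells (2500/well) were plated, held 5 hr at 37 C, then exposed to compounds for 24 hr at 37 C in complete medium. Intracellular ATP was read by CellTiter-Glo luminescence; AC50 from Hill-fitted concentration-response.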
Experiment [6] is described as follows: Cell Viability - LYMP2-010 (AID 981). Further: on the % scale 0 is the no-effect control and ±100 the full control effect; nearly all actives have a fitted effect of over 55% in size. A digest of the protocol:
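Human lymphoblastoid LYMP2-010 cells (2500/well) were preincubated 5 hr at 37 C, then exposed to compounds for 24 hr at 37 C in complete medium. Intracellular ATP was measured by CellTiter-Glo luminescence after 30 min at room temperature; AC50 from Hill-fitted concentration-response.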

The nature of experiment [7]: Cell Viability - LYMP2-012 (AID 982).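 Further: cellular ATP by luciferase luminescence where a drop means cytotoxicity; cells exposed to compound for one day before reading; 0% = DMSO only and full loss = 92 µM tetraoctylammonium bromide; nearly all actives have a fitted effect of over 55% in size.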
Experiment [8] in a line: Cell Viability - LYMP2-014 (AID 983).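 Further: plate controls were DMSO only for no effect and 92 µM tetraoctylammonium bromide for full effect; nearly all actives have a fitted effect of over 50% in size.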 In short, it runs like this:
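Human lymphoblastoid cells (2500/well) were pre-incubated 5 hr at 37 C, then exposed to compounds in complete medium for 24 hr at 37 C. Intracellular ATP was read by CellTiter-Glo luminescence after 30 min at room temperature; AC50 from Hill fits.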

Experiment [9] is described as follows: Cell Viability - LYMP2-016 (AID 984). Further: on the % scale 0 is the no-effect control and ±100 the full control effect; nearly all actives have a fitted effect of over 55% in size. In short, it runs like this:
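Cells were seeded at 2500 per well and rested 5 hr before a 24 hr compound exposure at 37 C. Viability was then gauged as cellular ATP by luciferase luminescence, with AC50 values fitted to the Hill equation.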

A short description of experiment [10]: Cell Viability - LYMP2-018 (AID 985).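 Further: plate controls were DMSO only for no effect and tetraoctylammonium bromide at 92 µM for full effect; nearly all actives have a fitted effect of over 50% in size.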 In short, it runs like this: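 Human lymphoblastoid cells (2500/well) were pre-incubated 5 hr at 37 C, then exposed to compounds for 24 hr at 37 C in complete medium. Viability was read as intracellular ATP by CellTiter-Glo luminescence; AC50 values came from Hill-equation fits.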
Experiment [11] can be described thus: Cell Viability - LYMP2-020 (AID 986).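 Further: plate controls were DMSO only for no effect and tetraoctylammonium bromide at 92 µM for full effect; nearly all actives have a fitted effect of over 55% in size.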 In short, it runs like this: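 Human lymphoblastoid cells, 2500/well, were pre-incubated 5 hr at 37 C, then exposed to compounds for 24 hr at 37 C in complete medium. Intracellular ATP was read by CellTiter-Glo luminescence, and AC50 was derived by Hill fitting of concentration-response data.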
Experiment [12] in a line: Cell Viability - LYMP2-022 (AID 987). In short, it runs like this: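 Human lymphoblastoid cells, 2500/well, preincubated 5 hr at 37 C, then exposed to compounds over a concentration range for 24 hr at 37 C in complete medium. Viability read as intracellular ATP by CellTiter-Glo luminescence after 30 min at room temperature; AC50 from Hill fits.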
The nature of experiment [13]: Cell Viability - LYMP2-024 (AID 988).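 Further: plate controls were DMSO only for no effect and 92 µM tetraoctylammonium bromide for full effect; nearly all actives have a fitted effect of over 60% in size.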 In short, it runs like this: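 Human lymphoblastoid cells (2500/well) in complete medium were preincubated 5 hr at 37 C, then exposed to compounds for 24 hr at 37 C. Intracellular ATP was read by CellTiter-Glo luminescence; AC50 from Hill-equation fits of concentration-response data.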
A short description of experiment [14]: Cell Viability - LYMP2-026 (AID 989). Further: on the % scale 0 is the no-effect control and ±100 the full control effect; nearly all actives have a fitted effect of over 50% in size. In short, it runs like this: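 Human lymphoblastoid cells (2500/well) in complete medium were preincubated 5 hr at 37 C, then exposed to compounds for 24 hr at 37 C. Cellular ATP was read by CellTiter-Glo luminescence; AC50 from Hill-equation fits of concentration-response data.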
Experiment [15] in a line: Cell Viability - LYMP1-002 - Assay at 24 hr (AID 993). Further: on the % scale 0 is the no-effect control and ±100 the full control effect. A digest of the protocol: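 Human lymphoblastoid LYMP1-002 cells, 2500/well in complete medium, were treated with compounds for 24 h at 37 C; intracellular ATP was read by CellTiter-Glo luminescence. AC50 values came from Hill-equation fits of qHTS concentration-response data.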
Experiment [16] in a line: Cell Viability - LYMP1-002 - Assay at 40 hr (AID 994). In short, it runs like this:
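Human lymphoblastoid cells, 2500/well in complete medium, were preincubated 5 hr at 37 C, then exposed to compounds for 40 hr at 37 C. Intracellular ATP was read by CellTiter-Glo luminescence after 30 min at room temperature; AC50 from Hill-equation fits.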

The target of experiment [17] is Alpha-galactosidase A (Homo sapiens) (UniProt P06280). Briefly: Counterscreen for Glucocerebrosidase Inhibitors: qHTS Assay for Human alpha-Galactosidase at pH 4.5 (AID 992). Further: 0% is about no effect. A digest of the protocol:
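Concentration-response curves (0.7 nM to 77 uM final) were modeled with the Hill equation to give AC50. Reactions: 2 nM enzyme, 80 uM fluorogenic alpha-galactoside, pH 4.5 citric acid buffer, 20 min, room temperature.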

Experiment [18] concerns the target alpha-glucosidase (Oryza sativa, rice) (UniProt Q653V4). The experiment is described as follows: Counterscreen for Glucocerebrosidase Inhibitors: qHTS Assay for Rice alpha-Glucosidase at pH 5.0 (AID 997).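 Further: 0% = full activity with enzyme and -100% = basal without enzyme.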 A digest of the protocol: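 Rice alpha-glucosidase (4 nM final) with 400 uM 4-methylumbelliferyl-alpha-D-glucopyranoside in citrate buffer pH 5.0, 20 min at room temperature, stopped at pH 10; fluorescence 365/440 nm, compounds 0.7 nM–77 uM, AC50 from Hill fits.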

Experiment [19] can be described thus: qHTS Assay for Lipid Storage Modulators (AID 1519; calls by dose curve; on activity change, negative = inhibition: on the % scale 0 is the no-effect control and ±100 the full control effect). Particulars: Drosophila S3 cells, BODIPY lipid droplet/cell ratio, laser cytometry, cells loaded with oleic acid; for activity change, negative = inhibition: at 57.5 µM (top of the series). In short, it runs like this:
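Cells seeded at 5,000 per well were treated with compounds over a concentration series and loaded with oleic acid (400 uM, as added). Lipid droplet fluorescence (488 nm excitation, 500-530 nm channel) was read by laser-scanning cytometry and normalized to 20 uM Triacsin C.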
A general note: In qHTS, concentration-response curves come from the screen itself.

The mark [20] stands for this setting: measured here: cell count channel max response.
[21] abbreviates: measured here: lipid channel max response.

Each structure is given as a SMILES string. Several values for one entry are separate records, joined by “and”; a condition that tells them apart may be missing. Equal entries are not always repeated. Inconclusive results are not listed. Activity calls are given as the source filed them. Unless noted, the call rests on the fitted dose curve; in most records, active means well fitted curve in the direction sought with a large enough effect; inconclusive means small, poorly fitted or top-dose-only effect, or another doubt; inactive means no such curve, though single readings can be large; an effect the other way counts as inactive or inconclusive.

Alpha-galactosidase A (Homo sapiens), sequence (P06280 whole entry, looked up): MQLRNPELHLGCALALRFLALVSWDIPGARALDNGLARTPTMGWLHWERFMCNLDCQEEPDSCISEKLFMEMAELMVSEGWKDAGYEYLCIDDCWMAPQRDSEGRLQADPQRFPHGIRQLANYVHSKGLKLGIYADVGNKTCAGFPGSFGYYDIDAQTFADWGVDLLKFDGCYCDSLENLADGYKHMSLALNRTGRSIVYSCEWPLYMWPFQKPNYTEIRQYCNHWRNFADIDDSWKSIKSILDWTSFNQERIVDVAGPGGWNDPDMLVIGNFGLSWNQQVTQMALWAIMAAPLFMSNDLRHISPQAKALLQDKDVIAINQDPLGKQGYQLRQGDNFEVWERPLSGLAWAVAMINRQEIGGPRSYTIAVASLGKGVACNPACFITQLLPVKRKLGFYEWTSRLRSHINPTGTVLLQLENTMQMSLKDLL

Consider `O=C(O)/C=C\C(=O)O`, for which the Potency entry in experiment [1], in experiment [2], in experiment [3], in experiment [4], in [5] and in experiment [6] was “inactive” in each case. Also, the Potency result in experiment [7], in experiment [8], in [9], in experiment [10], in experiment [11] and in [12] was “inactive” in each case. For the same molecule, the Potency entry in [13], in experiment [14], in experiment [15] and in experiment [16] was “inactive” each time.

Regarding `NCCSSCCN`, the molecule was classed as inactive in experiment [17] and in experiment [18]. Further, the activity change, negative = inhibition in [19] is 3.98% (inactive). The max response in experiment [19] (setting [20]) was determined as 9.22%; in [19] (setting [21]), 16.2%.

In the case of `O=c1[nH]c2cc(C(F)(F)F)ccc2n1-c1cc(C(F)(F)F)ccc1O`, the molecule was called inactive in experiment [17] and in experiment [18]. For the same molecule, the activity change, negative = inhibition in experiment [19] is -0.787% (inactive). Moreover, the results for the max response in experiment [19] (setting [20]) and in experiment [19] (setting [21]) were 34.5% and 34%, respectively.

Take `COc1cc(OC)c(/C=C2/C(=O)Nc3ccccc32)c(OC)c1`: the molecule was classed as inactive in experiment [17] and in [18]. Also, the activity change, negative = inhibition in experiment [19] was -1.27% (inactive). Further, the results for the max response in experiment [19] (setting [20]) and in experiment [19] (setting [21]) were 30.4% and 28.6%, respectively.

For `O=S(=O)(c1cccc2c(I)cccc12)N1CCCNCC1`, the result in experiment [17] and in experiment [18] was inactive. In addition, the activity change, negative = inhibition in [19] is 1.19% (inactive). Moreover, the values for the max response in [19] (setting [20]) and in experiment [19] (setting [21]) were -8.25% and -5.07%, respectively.

Consider `CCCN(CC1CC1)c1nc(C)nc(Nc2c(Cl)cc(Cl)cc2Cl)c1Cl`, for which the molecule was called inactive in experiment [17] and in experiment [18]. Besides, the activity change, negative = inhibition in [19] is -0.101% (inactive). The max response in [19] (setting [20]) and in experiment [19] (setting [21]) was -15.8% throughout.

Consider `O=C(c1cc(O)c(O)c([N+](=O)[O-])c1)c1ccccc1F`, for which the molecule was classed as inactive in [17] and in experiment [18]. Also, the activity change, negative = inhibition in experiment [19] was -2.67% (inactive). The max response in [19] (setting [20]) is -12%; in experiment [19] (setting [21]) it was -15.8%.

`O=C(O)c1cc(=O)c2c(Cl)cc(Cl)cc2[nH]1`: the outcome in experiment [17] and in experiment [18] was inactive. Also, in experiment [19], the activity change, negative = inhibition was 4.31% (inactive) and -0.435% (inactive). In addition, the max response is 15.8% and 12.6% in experiment [19] (setting [20]); 22.3% and 11.7% in experiment [19] (setting [21]).

On to `Cn1c(=O)c2[nH]c(-c3ccccc3)nc2n(C)c1=O`, for which the result in experiment [17] and in experiment [18] was inactive. In addition, the activity change, negative = inhibition in experiment [19] was 1.32% (inactive). Besides, the max response in experiment [19] (setting [20]) is 63.6%; in experiment [19] (setting [21]) it was 55.6%.

For the molecule `CC1(C)S[C@@H]2[C@H](NC(=O)[C@H](N)c3ccccc3)C(=O)N2[C@H]1C(=O)O`, the Potency entry in [1], in [2], in [3], in experiment [4], in experiment [5] and in experiment [6] was “inactive” in each case. The Potency result in [7], in [8], in experiment [9], in experiment [10], in [11] and in experiment [12] was “inactive” in each case. Besides, the Potency entry in experiment [13], in experiment [14], in [15] and in experiment [16] was “inactive” throughout.
